These results are taken from ChEMBL document CHEMBL3988442, “University of Dundee, Small-Polar-MMV Screening Library” (2021).

Common to all, as to design: scale not given: direction of the effect not stated beside the values
For test [1], the target named is Protein translocase subunit SecA (Escherichia coli (strain K12)) (UniProt P10408). Description: Assay to Identify E. coli SecA ATPase Inhibitors. The class given is functional. The conditions noted are these: 30 µM.
In test [2] the target is T1, Ubiquitin-activating enzyme e1, putative (Leishmania donovani (strain BPK282A1)) (UniProt E9BSI1).
T1 sequence (whole entry): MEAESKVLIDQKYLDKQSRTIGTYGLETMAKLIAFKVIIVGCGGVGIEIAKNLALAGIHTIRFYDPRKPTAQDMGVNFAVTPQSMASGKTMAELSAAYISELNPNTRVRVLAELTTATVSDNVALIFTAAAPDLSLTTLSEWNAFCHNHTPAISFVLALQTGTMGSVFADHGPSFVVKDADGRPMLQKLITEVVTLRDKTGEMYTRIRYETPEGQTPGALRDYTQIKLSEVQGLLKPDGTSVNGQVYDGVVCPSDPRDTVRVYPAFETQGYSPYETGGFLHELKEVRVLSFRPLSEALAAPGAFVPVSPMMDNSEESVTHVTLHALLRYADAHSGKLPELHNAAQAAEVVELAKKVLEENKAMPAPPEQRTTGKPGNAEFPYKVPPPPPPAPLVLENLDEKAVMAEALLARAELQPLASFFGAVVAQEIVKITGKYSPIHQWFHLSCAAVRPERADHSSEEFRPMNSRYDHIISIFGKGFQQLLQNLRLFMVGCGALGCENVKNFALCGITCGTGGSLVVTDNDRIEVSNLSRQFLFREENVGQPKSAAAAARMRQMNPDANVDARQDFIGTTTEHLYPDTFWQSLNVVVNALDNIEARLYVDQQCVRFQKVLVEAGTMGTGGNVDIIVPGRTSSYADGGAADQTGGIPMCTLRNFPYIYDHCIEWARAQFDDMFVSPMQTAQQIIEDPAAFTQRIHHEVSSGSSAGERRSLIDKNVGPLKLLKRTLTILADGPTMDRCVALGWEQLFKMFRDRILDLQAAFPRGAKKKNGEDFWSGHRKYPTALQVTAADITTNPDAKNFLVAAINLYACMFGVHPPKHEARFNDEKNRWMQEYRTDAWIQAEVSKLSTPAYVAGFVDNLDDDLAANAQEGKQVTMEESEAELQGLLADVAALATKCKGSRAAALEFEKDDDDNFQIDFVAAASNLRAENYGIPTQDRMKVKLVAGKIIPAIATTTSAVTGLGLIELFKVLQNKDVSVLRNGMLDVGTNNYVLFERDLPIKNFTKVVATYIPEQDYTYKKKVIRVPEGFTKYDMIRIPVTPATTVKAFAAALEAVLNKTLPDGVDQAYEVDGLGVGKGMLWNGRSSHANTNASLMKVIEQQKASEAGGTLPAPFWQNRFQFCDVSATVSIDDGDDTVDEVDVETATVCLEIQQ
In words: Leishmania donovani Ubiquitin Activating Enzyme (LdE1). The class given is functional. Particulars: 30 µM.

The target of test [3] is AMP-activated protein kinase, AMPK (Homo sapiens) (UniProt P54646+O43741+P54619+Q9UGJ0+Q9Y478+Q13131+Q9UGI9). In words: AMP-dependent Kinase enzyme assay. An in vitro enzyme assay that detects ADP turnover that is directly proportional to AMPK activity. This uses naive AMPK that is activated during the assay with MK-8722. The class given is functional. Particulars: 30 µM.

The target in test [4] is Sialic acid-binding Ig-like lectin 9 (Homo sapiens) (UniProt Q9Y336). In words: Hs-Siglec9 ALPHAscreen SOP 20170721. The conditions noted are these: 10 µM. (In general: In Alpha technology, singlet oxygen from a donor bead excites a nearby acceptor bead.)
Another test has as its system Trypanosoma cruzi. In words: Trypanosoma cruzi phosphomannomutase and mannose-1-phosphate guanylyltransferase assay. Particulars: 10 µM. The class given is functional.
Test [5] has as its target T2, Arginase-2, mitochondrial (Homo sapiens) (UniProt P78540).
T2 sequence (whole entry): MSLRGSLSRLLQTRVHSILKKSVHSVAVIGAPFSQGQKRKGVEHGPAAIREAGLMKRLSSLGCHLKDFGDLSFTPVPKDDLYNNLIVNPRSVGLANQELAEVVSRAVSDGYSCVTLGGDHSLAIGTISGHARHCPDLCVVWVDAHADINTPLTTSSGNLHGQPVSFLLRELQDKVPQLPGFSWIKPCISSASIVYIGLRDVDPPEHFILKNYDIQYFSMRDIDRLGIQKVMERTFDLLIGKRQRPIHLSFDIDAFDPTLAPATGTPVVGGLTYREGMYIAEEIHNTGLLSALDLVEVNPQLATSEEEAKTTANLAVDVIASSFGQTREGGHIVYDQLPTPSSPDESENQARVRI
Description: in vitro enzyme assay to detect the production of urea directly proportional to the activity of Arginase II. Also: in the data most compounds retested in dose-response had high values. The class given is functional. The conditions noted are these: 33.3 µM.

The target of test [6] is T3, Proteasome subunit beta (Trypanosoma cruzi) (UniProt O96673).
T3 sequence (whole entry): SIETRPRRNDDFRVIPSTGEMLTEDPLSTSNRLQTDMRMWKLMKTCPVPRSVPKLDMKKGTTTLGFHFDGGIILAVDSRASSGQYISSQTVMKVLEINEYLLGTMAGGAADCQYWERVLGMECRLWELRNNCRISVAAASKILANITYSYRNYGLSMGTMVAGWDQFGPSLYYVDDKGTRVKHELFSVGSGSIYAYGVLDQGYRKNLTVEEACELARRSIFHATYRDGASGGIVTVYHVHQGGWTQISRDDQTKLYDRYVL
Description: Trypanosoma cruzi proteasome chymotrypsin-like activity (TcProtChymo) assay. Also: in the data most compounds retested in dose-response had high values. Format: functional. The conditions noted are these: 9.37 µM.

The next test is filed under the species Homo sapiens. Description: To identify inhibition of the IFN signalling (Jak-Stat) pathway via expression of an eGFP reporter gene under the control of an IFN-stimulated response element (ISRE) containing MxA promoter. Particulars: 30 µM. Format: functional. Background: Reporter assays use an easily measured gene product as a stand-in for the process of interest.

Test [7] deals with T4, Tyrosyl-tRNA synthetase, putative (Trypanosoma cruzi (strain CL Brener)) (UniProt Q4DSP6).
T4 sequence (whole entry): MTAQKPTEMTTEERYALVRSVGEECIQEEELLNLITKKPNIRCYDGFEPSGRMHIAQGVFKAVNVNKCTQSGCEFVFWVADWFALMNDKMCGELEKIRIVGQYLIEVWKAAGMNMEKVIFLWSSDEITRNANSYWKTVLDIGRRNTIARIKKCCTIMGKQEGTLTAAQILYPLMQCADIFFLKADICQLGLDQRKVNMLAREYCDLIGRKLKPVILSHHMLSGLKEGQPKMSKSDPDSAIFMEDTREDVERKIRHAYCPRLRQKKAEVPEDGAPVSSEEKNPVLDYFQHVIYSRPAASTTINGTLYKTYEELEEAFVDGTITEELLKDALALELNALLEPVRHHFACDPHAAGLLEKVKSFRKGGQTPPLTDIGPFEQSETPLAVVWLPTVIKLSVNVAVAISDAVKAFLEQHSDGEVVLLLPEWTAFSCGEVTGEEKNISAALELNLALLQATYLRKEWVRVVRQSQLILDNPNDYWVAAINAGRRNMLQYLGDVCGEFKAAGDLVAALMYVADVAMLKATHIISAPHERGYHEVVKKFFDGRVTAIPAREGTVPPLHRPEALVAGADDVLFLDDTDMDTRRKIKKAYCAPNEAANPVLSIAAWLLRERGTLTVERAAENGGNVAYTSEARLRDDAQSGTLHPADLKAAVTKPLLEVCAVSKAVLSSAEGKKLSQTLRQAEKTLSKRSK
In words: Trypanosoma cruzi tyrosyl tRNA synthetase (TcYRS) _High Tyrosine SOP. Also: in the data most compounds retested in dose-response had high values. The class given is functional. The conditions noted are these: 30 µM.

For test [8], the target named is T4, Tyrosyl-tRNA synthetase, putative (Trypanosoma cruzi (strain CL Brener)). In words: Trypanosoma cruzi tyrosyl tRNA synthetase (TcYRS) SOP. The conditions noted are these: 30 µM. The class given is functional.
Test [9] addresses Chromo domain-containing protein 1 (Saccharomyces cerevisiae (strain ATCC 204508 / S288c) (Baker's yeast)) (UniProt P32657). In words: ScCHD-1 Enzyme Inhibition Assay. Also: in the data most compounds retested in dose-response had high values. Format: functional. Particulars: 30 µM.

For some assays here: Potency and affinity values are given separately.

Protein translocase subunit SecA (Escherichia coli (strain K12)), sequence (P10408 whole entry): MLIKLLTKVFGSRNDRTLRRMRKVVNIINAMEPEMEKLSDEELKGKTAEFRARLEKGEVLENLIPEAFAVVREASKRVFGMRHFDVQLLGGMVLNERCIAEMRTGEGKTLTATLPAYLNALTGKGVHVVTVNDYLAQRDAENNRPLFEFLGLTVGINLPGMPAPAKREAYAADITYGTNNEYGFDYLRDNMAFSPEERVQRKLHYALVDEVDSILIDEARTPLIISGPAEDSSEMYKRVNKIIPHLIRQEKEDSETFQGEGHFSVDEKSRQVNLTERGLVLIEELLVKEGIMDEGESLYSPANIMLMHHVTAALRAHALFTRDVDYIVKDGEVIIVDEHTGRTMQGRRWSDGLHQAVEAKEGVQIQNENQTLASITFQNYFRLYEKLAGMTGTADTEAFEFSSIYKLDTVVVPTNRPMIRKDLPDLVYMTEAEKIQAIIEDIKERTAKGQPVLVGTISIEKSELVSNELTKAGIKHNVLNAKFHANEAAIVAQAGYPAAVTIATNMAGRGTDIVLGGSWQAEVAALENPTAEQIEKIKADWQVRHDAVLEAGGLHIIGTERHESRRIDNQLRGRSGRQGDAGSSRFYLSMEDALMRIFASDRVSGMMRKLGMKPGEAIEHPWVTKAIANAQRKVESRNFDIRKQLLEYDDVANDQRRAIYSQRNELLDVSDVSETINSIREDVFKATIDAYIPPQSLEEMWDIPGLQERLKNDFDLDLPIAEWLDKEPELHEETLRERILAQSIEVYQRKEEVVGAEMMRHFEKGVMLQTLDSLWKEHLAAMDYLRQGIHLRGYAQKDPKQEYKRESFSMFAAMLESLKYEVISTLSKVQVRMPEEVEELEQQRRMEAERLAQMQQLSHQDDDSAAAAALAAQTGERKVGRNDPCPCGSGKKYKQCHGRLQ
Chromo domain-containing protein 1 (Saccharomyces cerevisiae (strain ATCC 204508 / S288c) (Baker's yeast)), sequence (P32657 whole entry, the tested form may be a part): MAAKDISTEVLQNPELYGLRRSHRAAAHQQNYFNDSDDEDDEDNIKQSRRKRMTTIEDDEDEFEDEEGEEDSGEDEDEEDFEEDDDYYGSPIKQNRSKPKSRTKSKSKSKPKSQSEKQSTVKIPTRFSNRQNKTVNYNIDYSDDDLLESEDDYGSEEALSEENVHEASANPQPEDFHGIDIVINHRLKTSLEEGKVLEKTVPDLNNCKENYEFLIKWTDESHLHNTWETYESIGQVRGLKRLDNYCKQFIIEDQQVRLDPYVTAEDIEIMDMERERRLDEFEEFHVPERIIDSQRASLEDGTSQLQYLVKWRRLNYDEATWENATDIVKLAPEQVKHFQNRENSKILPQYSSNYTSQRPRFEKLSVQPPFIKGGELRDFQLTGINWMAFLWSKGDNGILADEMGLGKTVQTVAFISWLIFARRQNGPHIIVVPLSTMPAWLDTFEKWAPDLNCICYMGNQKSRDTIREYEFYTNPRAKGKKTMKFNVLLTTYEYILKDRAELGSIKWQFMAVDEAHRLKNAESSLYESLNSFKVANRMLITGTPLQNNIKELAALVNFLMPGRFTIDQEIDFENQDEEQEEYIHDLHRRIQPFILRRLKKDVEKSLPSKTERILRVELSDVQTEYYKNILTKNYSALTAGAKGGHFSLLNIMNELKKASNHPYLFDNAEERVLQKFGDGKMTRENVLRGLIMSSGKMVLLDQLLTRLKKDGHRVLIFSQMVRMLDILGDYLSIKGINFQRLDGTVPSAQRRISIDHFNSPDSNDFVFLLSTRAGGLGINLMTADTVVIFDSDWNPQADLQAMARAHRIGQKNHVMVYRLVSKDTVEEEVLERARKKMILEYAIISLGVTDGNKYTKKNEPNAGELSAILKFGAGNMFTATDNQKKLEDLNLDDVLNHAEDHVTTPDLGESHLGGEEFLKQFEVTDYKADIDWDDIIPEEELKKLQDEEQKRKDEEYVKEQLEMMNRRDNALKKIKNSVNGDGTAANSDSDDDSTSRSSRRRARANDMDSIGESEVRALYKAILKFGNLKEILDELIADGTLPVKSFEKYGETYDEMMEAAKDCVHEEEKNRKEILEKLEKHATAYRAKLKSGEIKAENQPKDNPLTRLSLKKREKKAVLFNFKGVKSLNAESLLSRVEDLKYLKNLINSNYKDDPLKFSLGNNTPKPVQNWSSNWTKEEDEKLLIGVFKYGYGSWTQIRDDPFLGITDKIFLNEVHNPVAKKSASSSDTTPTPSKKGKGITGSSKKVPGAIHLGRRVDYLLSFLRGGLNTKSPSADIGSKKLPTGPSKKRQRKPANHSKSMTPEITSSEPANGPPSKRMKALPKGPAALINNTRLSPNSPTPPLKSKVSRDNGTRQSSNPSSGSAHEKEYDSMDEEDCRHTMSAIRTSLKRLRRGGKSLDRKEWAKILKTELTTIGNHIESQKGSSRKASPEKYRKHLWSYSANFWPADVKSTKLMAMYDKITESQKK
Sialic acid-binding Ig-like lectin 9 (Homo sapiens), sequence (Q9Y336 whole entry): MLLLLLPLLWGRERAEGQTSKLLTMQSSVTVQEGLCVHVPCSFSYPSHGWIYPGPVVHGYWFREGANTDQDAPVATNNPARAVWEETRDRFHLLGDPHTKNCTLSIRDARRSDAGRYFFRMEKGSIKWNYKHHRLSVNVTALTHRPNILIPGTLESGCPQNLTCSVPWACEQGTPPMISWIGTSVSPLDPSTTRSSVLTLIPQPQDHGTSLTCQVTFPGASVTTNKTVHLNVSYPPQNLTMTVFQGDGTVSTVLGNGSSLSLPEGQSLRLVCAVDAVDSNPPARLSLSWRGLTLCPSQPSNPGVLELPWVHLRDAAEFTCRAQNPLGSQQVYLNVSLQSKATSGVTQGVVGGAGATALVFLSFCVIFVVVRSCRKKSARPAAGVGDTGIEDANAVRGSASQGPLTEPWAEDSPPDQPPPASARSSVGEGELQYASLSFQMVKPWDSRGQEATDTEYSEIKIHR

As to `N#CCCN(C(=O)CN1CCCC1c1ccsc1)c1ccccc1F` (stereo not given), the Percent Effect in test [1] was -3.56%; in test [2], -18.9%; in test [3] it was -2.34%; in test [4] it was -0.732%; in the test with Trypanosoma cruzi, -2.51%; in test [5] it was -8.69%. The Percent Effect is -0.718% in [6]; 16.7% in the test listed under Homo sapiens; 3.96% in test [7]; 1.22% in test [8]; 21.4% in test [9].
Consider `CCc1ccc(CNC(=O)NC(C)CN2CCOCC2)s1` (stereo not given), for which the Percent Effect in test [1] was -1.82%; in [2], 18.4%; in test [3], -5.99%; in [4], -6.5%; in the test on Trypanosoma cruzi, 1.46%; in [5], 1.18%. In addition, the Percent Effect in [6] is 9.49%; in the test filed under Homo sapiens, 5.21%; in test [7], -12.8%; in test [8], 15.6%; in [9], 8.4%.
In the case of `CC1CN(C(=O)c2ccn(-c3cccc(Cl)c3)n2)CCO1` (stereo not given), the Percent Effect was -7.39% in test [1]; 20.8% in [2]; 0.341% in test [3]; 6.09% in [4]; 7.87% with Trypanosoma cruzi; -2.13% in test [5]. The Percent Effect in test [6] was 17.4%; in the test filed under Homo sapiens it was 16.3%; in test [7], 8.74%; in [8] it was 24.4%; in test [9] it was -10.1%.
Regarding `CN(C)CCO[C@H]1CN(Cc2cccc(C#N)c2)[C@@H]2COC[C@H]12`, the Percent Effect in test [1] is -3.05%; in test [2], 5.33%; in [3], 0.409%; in test [4], 2.27%; in the test with Trypanosoma cruzi, 2.32%; in [5], -44.6%. For the same compound, the Percent Effect in [6] was 9.91%; in the test filed under Homo sapiens, -12.1%; in test [7], 6.25%; in test [8], 17.5%; in test [9] it was -5.99%.
Turning to `Cc1nc(C)n(C2CCCN(C(=O)c3csc(C(C)C)n3)C2)n1` (stereo not given), the Percent Effect in test [1] is -5.33%; in [2] it was 29.7%; in test [3], -10.5%; in [4], 12.2%; in the test with Trypanosoma cruzi, 8.4%; in test [5] it was -10.4%. The Percent Effect in [6] is 8.83%; in the test filed under Homo sapiens, 14.5%; in test [7] it was 8.37%; in test [8] it was 28.4%; in test [9] it was -17.4%.
Turning to `CS(=O)(=O)N1CCC(C(=O)NCCNc2ncccn2)CC1`, the Percent Effect was -3.08% in test [1]; 10.8% in test [2]; 2.54% in test [3]; -1.9% in test [4]; 8.45% in the test with Trypanosoma cruzi; -7.21% in test [5]. In addition, the Percent Effect in [6] was 14.2%; in the test filed under Homo sapiens, 14.8%; in test [7], 6.93%; in test [8], 15.8%; in [9] it was -3.22%.
As to `CCc1cc(NCC(O)CN2CCCCC2)n2ncnc2n1` (stereo not given), the Percent Effect is -4.14% in test [1]; 7.89% in test [2]; 2.69% in test [3]; 4.78% in [4]; 1.27% in the test on Trypanosoma cruzi; -2.37% in [5]. Besides, the Percent Effect in test [6] was 15.2%; in the test filed under Homo sapiens, 3.03%; in test [7], 4.25%; in [8], 13%; in test [9], -4.78%.
Turning to `CN(C)C[C@H]1OC[C@@H]2CCN(C(=O)c3cccn3C)C[C@@H]21`, the Percent Effect in [1] was -3.89%; in test [2], 0%; in test [3], -8%; in [4], 19.3%; with Trypanosoma cruzi, 4.59%; in test [5], 9.18%. Moreover, the Percent Effect was 6.44% in test [6]; 4.8% in the test listed under Homo sapiens; 6.45% in test [7]; 13.6% in test [8]; -6.04% in [9].
On to `CCc1nc(C(=O)NCc2ccc(N3CCNC(=O)C3)c(F)c2)c[nH]1`, for which the Percent Effect in [1] is 2.33%; in [2] it was 18.9%; in test [3], -4.78%; in test [4], 31.7%; in the test with Trypanosoma cruzi, 4.63%; in test [5], -3.81%. Moreover, the Percent Effect in [6] was 20%; in the test filed under Homo sapiens, 13.4%; in [7], 5.82%; in test [8], 12.2%; in [9], -2.24%.
Regarding `CCC1=N[C@@]2(CC[C@@H]3CN(C(=O)Nc4ccc(F)cc4)C[C@@H]32)C(=O)N1`, the Percent Effect was -5.91% in [1]; 5.41% in test [2]; -0.761% in test [3]; -2.41% in test [4]; 7.42% in the test on Trypanosoma cruzi; -2.5% in [5]. In addition, the Percent Effect in [6] is 13.1%; in the test filed under Homo sapiens, -26.3%; in test [7], 7.92%; in [8], 8.54%; in [9], -6.29%.
